Sfp PPTase inh: qHTS Assay for Inhibitors of Bacillus subtilis Sfp phosphopantetheinyl transferase (PPTase) | 4'-phosphopantetheinyl transferase ffp (Bacillus subtilis), Q9F4F7 | Biochemical Sfp PPTase activity, qHTS | Potency, µM, hits mostly inhibitors | 3.5% of 310,000 active | AID 1490, 2009;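 further: the enzyme is Sfp with the accession as filed and its product quenches rhodamine fluorescence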
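Sfp 15 nM + cpd, 15 min RT; start w/ rhodamine-CoA 5 uM, BHQ-2-YbbR 12.5 uM (final); 50 mM Hepes pH 7.6, 10 mM MgCl2, 0.01% NP-40, 0.01% BSA; read 525/598 nm at 0 and 30 min.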
BAZ2B block: qHTS Assay for Inhibitors of BAZ2B; Bromodomain adjacent to zinc finger domain protein 2B (Homo sapiens), Q9UIF8; AlphaScreen BAZ2B-H3K14Ac peptide displacement; Potency, µM (doses to about 114 µM), actives largely listed as inhibitors; 4.4% of 360,000 active; AID 504333, 2011; further: nearly all actives have a fitted effect of over 60% in size
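BAZ2B 50 nM plus b-H3(5-23)K14Ac 50 nM, PBS pH 7.4/0.01% Tween-20, 30 min RT; compound added (max 110 uM), 30 min RT; streptavidin donor/Ni-chelate acceptor beads 10 ug/mL final, 20 min dark; AlphaScreen read.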
HP1b binding inh: HTS for Inhibitors of HP1-beta Chromodomain Interactions with Methylated Histone Tails | Potency, µM (titrated, usually from 114 µM), actives largely listed as inhibitors | 0.56% of 390,000 active | AlphaScreen HP1-beta / biotin-H3K9me3 peptide binding | AID 540317, 2011; further: nearly all actives have a fitted effect of over 70% in size
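Compound inhibition of the preformed complex between 50 nM HP1-beta and 50 nM biotinylated H3K9me3 peptide was read by AlphaScreen. Buffer was PBS pH 7.4 with 0.01% Tween-20. Incubations ran 30 min at room temperature, with 10 ug/mL donor/acceptor beads.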
G9a block: qHTS Assay for Inhibitors of Histone Lysine Methyltransferase G9a. G9a H3K9 monomethylation, AlphaScreen, 2 h. Potency, µM (series often up to 102 µM), hits mostly inhibitors. 8.8% of 350,000 active; further: nearly all actives have a fitted effect of over 75% in size
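Using a bead-based AlphaScreen, monomethylated H3K9 product from 2 h room-temperature reactions (G9a 20 nM, peptide 500 nM, SAM 20 uM) was detected with 0.5 ug/mL rabbit anti-H3K9me1 antibody.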
JMJD2A Tudor: qHTS Assay for Inhibitors of JMJD2A-Tudor Domain; AlphaScreen JMJD2A-Tudor / H3K4me3 peptide binding; Potency, µM (doses to about 114 µM), most hits filed as inhibitors; 4.4% of 390,000 active; further: nearly all actives have a fitted effect of over 50% in size
A number is an active result; – = inactive; ? = inconclusive; · = not tested or not shown; [ ] = dose if it differs, or a comment. Hits are enriched below; roughly 12% of the tested compounds scored in any of these assays. The call rests on the fitted dose curve; in most records, active means well fitted curve in the direction sought with a large enough effect; inconclusive means small, poorly fitted or top-dose-only effect, or another doubt; inactive means no such curve, though single readings can be large; an effect the other way counts as inactive or inconclusive.

SMILES | Sfp PPTase inh | BAZ2B block | HP1b binding inh | G9a block | JMJD2A Tudor
S=C(NCCCc1cnc[nH]1)NCCCN(Cc1ccccc1)c1ccc(Br)cn1 | · | · | · | · | 56µM
CCOc1cccc2cc(C(=O)Oc3ccc(OC)cc3)c(=O)oc12 | ? | – | – | 20µM | –
O=C(Nc1ccccc1)NC1(C(=O)NCc2cccs2)CCCCC1 | – | – | – | – | –
COc1cc(NCCCCCCN)c2ncccc2c1OC | · | · | ? | · | 56µM
CC(=O)c1ccc(N2CCN(S(=O)(=O)c3ccc4[nH]c5c(c4c3)CCCCC5)CC2)cc1 | · | – | – | – | –
O=C(Nc1ccc(O)cc1)/C(=C/c1ccco1)NC(=O)c1ccccc1 | – | ? | – | –[12.7 µM] | –
NNc1ccc(Cl)nn1 | 44.7µM | 20µM | 79.4µM | · | 8.91µM
CC(=O)Nc1ccc(S(=O)(=O)NCCSc2ccccn2)cc1 | – | – | – | 2.5µM | ?
Cc1ccc(C(=O)N/C(=C/c2ccco2)C(=O)N2CCCCCC2)cc1 | – | – | – | 71µM | –
COCCCN1C(=O)C(=O)/C(=C(/O)c2ccc(S(=O)(=O)N3CCCCC3)cc2)C1c1ccc(F)cc1 (centres undefined) | – | ? | – | –[0.0925 µM] | –
CCCc1nc2oc3cc(OC)ccc3c(=O)c2c(=O)n1Cc1ccco1 | 32µM | ? | – | – | ?
COC(=O)Nc1nc2ccc(Br)cc2s1 | – | – | – | – | –
COc1ccc(C(=S)N2CCN(C)CC2)cc1 | 25µM | – | – | –[12.7 µM] | –
O=C(c1ccc([N+](=O)[O-])o1)N1CCN(c2nc3c(F)cc(F)cc3s2)CC1 | · | – | – | 45µM | ?
O=C(Cn1c2c(c(-c3ccccc3)cc1=O)CCCC2)N1CCCCCC1 | – | – | – | – | –
C/C=C/C(=O)N1CC2(CC(c3cccc(NC(=O)CC(c4ccccc4)c4ccccc4)c3)=NO2)C[C@H]1C(N)=O (some centres undefined) | – | ? | – | – | –
O=C(N/N=C/c1cc(Br)c(Br)o1)c1cccnc1 | 31.6µM | ? | – | ? | ?
Cc1ccc(C(C)C)c(OCCNCc2ccccc2)c1 | – | ? | – | · | 28µM
O=c1[nH]c(Nc2ccccn2)cc2ccccc12 | · | · | – | · | –
COc1cc(/C=N/Nc2cccc(C)c2)cc(Br)c1O | – | 45µM | ? | 8.9µM | 50µM
O=C(CN1c2ccccc2Sc2ccccc21)NNC(=S)Nc1ccc(Cl)cc1Cl | – | – | – | – | –
COc1ccc(Cl)cc1N1C(=O)CN(Cc2cc(OC)c(OC)c(OC)c2)C1=S | 50µM | – | ? | 35µM | ?
Cc1cccc(CN(CC(=O)N/N=C/c2ccco2)S(=O)(=O)c2ccc(Cl)cc2)c1 | – | 50.1µM | ? | ? | 79.4µM
Cc1ccc(C(=O)C(SC(C)(C)C)n2cncn2)cc1 (centres undefined) | – | – | – | ? | –
COc1ccc(CC(=O)OCC(=O)Nc2ccc3[nH]c(=O)[nH]c3c2)cc1 | · | – | – | ? | –
SMILES | Sfp PPTase inh | BAZ2B block | HP1b binding inh | G9a block | JMJD2A Tudor
Cc1cc(C)c(Cn2c(=O)n(CCC(=O)NCCc3ccccc3)c(=O)c3ccccc32)c(C)c1 | · | – | – | – | –
CCSc1cnc(-c2ccccc2)n1CC | – | ? | – | 50µM | –
Cc1ccc(Cn2ncc3c(NCCN(C)C)ncnc32)cc1 | – | – | – | 50.1µM | –
CC(C)(C)[C@@H]1C=C(C(=O)N2CCN(Cc3ccccc3)CC2)O[C@H](OCc2ccc(CO)cc2)C1 | – | – | – | – | –
CCn1c(NCc2ccc(OC)c(OC)c2)nc2ccccc21 | · | – | – | – | –
Cc1c(O)ccc2cc(S(=O)(=O)c3ccccc3)c(=O)oc12 | – | – | – | – | –
COc1ccc2cc(C3(C)NC(=O)N(CC(=O)Nc4c(C)n(C)n(-c5ccccc5)c4=O)C3=O)ccc2c1 (centres undefined) | – | – | – | – | –
O=C(N/N=C/c1c[nH]c2ccc(Br)cc12)C1CC1 | – | – | – | – | –
Cc1cccc(NC(=S)NCCc2ccccc2)c1C | – | – | – | – | –
O=C1N=C(N2CCN(c3ccccc3)CC2)S/C1=C\c1ccco1 | – | 50.1µM | – | 39.8µM | ?
CCN(CC)S(=O)(=O)c1ccc(C)c(NC(=S)N2CCN(c3ccccn3)CC2)c1 | ? | – | – | 32µM | –
O=c1c2ccccc2nc2oc3ccccc3n12 | ? | – | – | 25µM | –
CCN1CCC(N2CCN(c3ccc(Cl)cc3)CC2)CC1 | – | – | – | – | –
CCOC(=O)C1=C(Cc2ccc(Cl)cc2)C(=O)c2ccccc2C1=O | 3.55µM | 22.4µM | 20µM | 2.51µM | 35.5µM
CCN(CC)C(=O)C1CCCN(C/C=C/c2ccccc2[N+](=O)[O-])C1 (centres undefined) | – | ? | ? | 35.5µM | 3.16µM
COc1ccccc1CNC(=O)c1ccc(CS(=O)(=O)c2ccc(C)cc2)o1 | – | ? | – | – | –
Cc1ccccc1CNCCSc1nnnn1C | · | – | – | – | –
OCCNCc1cccc(OCc2ccc(Cl)cc2)c1 | – | – | – | – | –
CCCN(CCC)C1CC(=O)N(Cc2ccccc2)C1=O (centres undefined) | ? | – | – | 25.1µM | –
COc1cc(C2NC(=O)NC(C)=C2C(=O)OC(C)(C)C)ccc1OCC(=O)O (centres undefined) | – | – | – | – | ?
O=C(CCCN1C(=O)c2cccnc2Oc2ccc(Cl)cc21)N1CCCCC1 | – | ? | – | – | –
Cc1ccc(C(=O)Nc2cccc(NC(=O)c3ccc(C)c([N+](=O)[O-])c3)n2)cc1[N+](=O)[O-] | – | – | – | – | –
Cc1ccc(Cn2ncc3c(NCCCN(C)C)ncnc32)cc1 | – | – | – | ? | –
CC1CCCN(C(=S)Nc2ccc(Nc3ccccc3)cc2)C1 (centres undefined) | ? | – | ? | 40µM | ?
CCOC(=O)CNC(=O)O[C@@H]1C(=O)c2ccc(OC)cc2O[C@H]1c1ccc2c(c1)OCO2 | – | · | · | · | ·
SMILES | Sfp PPTase inh | BAZ2B block | HP1b binding inh | G9a block | JMJD2A Tudor
O=C(NCc1ccco1)C1CCCN(S(=O)(=O)c2ccc(-n3cnnn3)cc2)C1 (centres undefined) | 40µM | ? | – | 56µM | –
O=[N+]([O-])c1cccc(NC2=NCCC2)c1 | – | – | – | –[12.7 µM] | –
CCOc1cc(CNc2ccc3c(c2)CCC3)ccc1OC | – | ? | · | 45µM | ·
O=C(CSc1nnc(CNC(=O)c2c(F)cccc2F)o1)NCc1ccco1 | – | 71µM | – | · | –
OCCN1CCN(c2cc(-c3ccccc3)c3ccccc3n2)CC1 | – | 40µM | ? | ? | 0.79µM
CN(C)/C=N/c1sc2c(c1C#N)CCC2 | – | – | – | – | –

Screens (PubChem BioAssay)
